Screening data as filed in PubChem.
An excerpt weighted towards active compounds, which were near 4.4% of everything screened.
IL1B NFkB inh – blocks IL-1B driven NFkB nuclear translocation in HUVEC cells; HUVEC IL-1B NFkB p65 nuclear translocation imaging; inhibition, % at 2 µM; 0.43% of 94,000 active; AID 796;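 active = inhibition above about 30% together with a positive call from visual inspection of the well image, limit read from the data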;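 note: nuclear over cytoplasmic p65 intensity ratio measured by imaging; 0% = IL-1B stimulated DMSO wells and 100% = unstimulated DMSO wells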
IL1B cytotox – HUVEC cytotoxicity counter-screen, IL-1B stimulated; HUVEC cell count loss, Hoechst imaging; cell count reduction, % at 2 µM; 0.41% of 94,000 active; AID 845;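 active = cell count reduction more than 3 SD above the screen-wide mean, cut at about 70% in these data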;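 note: normalized per plate to untreated control cells as the no-loss baseline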
Cav32 inh – human Cav3.2 channel inhibition, primary screen. O95180. Cav3.2-expressing cells, Fluo-4 calcium fluorescence FDSS; stronger effect = lower value. B-score at 10 µM. 4% of 100,000 active. AID 449739;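 active = single-dose well whose peak fluorescence ratio is a statistical outlier from its plate by either plate-standardised score or position-corrected B-score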
IL1B NFkB pot – enhances IL-1B driven NFkB nuclear translocation | 0.3% of 94,000 active | HUVEC IL-1B NFkB p65 nuclear translocation imaging | AID 819 | activation, % at 2 µM;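 active = activation above 40%, about the mean plus 3 SD, also judged a hit on visual image review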;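 note: percent activation is computed from the nuclear over cytoplasmic p65 intensity ratio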
An asterisk follows results filed as active; ? = inconclusive; · = not tested or not shown.

SMILES | IL1B NFkB inh | IL1B cytotox | Cav32 inh | IL1B NFkB pot
O=C(c1c(F)c(F)c(F)c(F)c1F)N1CCN(c2cccc(C(F)(F)F)c2)CC1 | -7 | 7 | · | 7
O=C(c1ccc2c(=O)n(Cc3ccco3)c(=S)[nH]c2c1)N1CCN(Cc2ccccc2)CC1 | -13 | 6 | -6.6* | 13
O=C(CSc1nc2ccccc2o1)NC(=O)NCc1ccccc1 | -6 | 7 | -6.5* | 6
CCCC1=C(C(=O)OCC)C(c2ccccc2OC)NC(=O)N1 (stereo not drawn) | 9 | -20 | 0.11 | -9
CCCCCOC(=O)C1=C(C)NC(=O)NC1c1ccccc1OCC (stereo not drawn) | · | · | -5.7* | ·
CC(C)(C)N1C(=O)c2ccc(C(=O)NCc3ccco3)cc2C1=O | -2 | 9 | 0.32 | 2
CCSc1nc2ccccc2n1CCOc1ccccc1 | 1 | 10 | -3.8* | -1
O=C1CC(=O)N(Cc2ccco2)C(=S)N1 | 32* | 5 | 0.36 | -32
O=C(CC1Sc2ccccc2NC1=O)Nc1cccc(-c2nnc3n2CCCCC3)c1 (stereo not drawn) | -36 | 23 | 0.17 | 36
CCOc1ccc(-c2nnn(CC(=O)c3cc(OC)ccc3OC)n2)cc1 | 17 | -44 | -2.7 | -17
O=C(CCCn1c(=S)[nH]c2cc3c(cc2c1=O)OCO3)N1CCN(c2ccccc2)CC1 | 3 | -26 | -3 | -3
Cc1cc([N+](=O)[O-])c(NCCCCCCO)c([N+](=O)[O-])c1 | -9 | -6 | -1.5 | 9
S=C(Nc1cccc(Cl)c1)NC1CCCCC1 | 0 | -27 | -4.1* | 0
CCCSc1nnc(-c2ccccc2N)c(=O)[nH]1 | · | · | 0.37 | ·
Cc1cccc(OCC(=O)O/N=C(\N)Cc2ccc(Cl)cc2)c1 | -25 | 2 | -0.35 | 25
O=S(=O)(NCCc1csc(-c2ccccc2)n1)c1ccc2c(c1)OCCO2 | -1 | -32 | -6.2* | 1
O=C(CCCCn1c(=O)[nH]c2ccsc2c1=O)NCc1ccc2c(c1)OCO2 | 64* | 33 | 0.57 | -64
N#CC(C(=O)NCCc1ccccc1)c1nc2ccccc2nc1N1CCOCC1 (stereo not drawn) | -2 | -2 | 0.67 | 3
CCCCCCNC(=O)C(C#N)c1nc2ccccc2nc1N1CCCC1 (stereo not drawn) | 3 | 31 | -7.1* | -3
COc1ccc(-c2noc(CSc3nnc(Cc4ccccc4)n3-c3cccc(C)c3)n2)cc1OC | -40 | -7 | -5.5* | ?
CC(C)Oc1ccc(C(CC(=O)NCc2ccco2)c2ccccc2)cc1 (stereo not drawn) | -18 | 0 | -3.9* | 18
CCC(Sc1nc2n[nH]c(C)c2c(=N)n1-c1cc(Cl)ccc1C)C(=O)N1CCOCC1 (stereo not drawn) | · | · | 0.44 | ·
CCN(CC)CCCn1c(=S)[nH]c2ccc(Cl)cc2c1=O | -36 | -38 | 0.08 | 36
COn1c2c(c3c4nonc4ccc31)CCCC2 | 10 | -8 | -2.4 | -9
Cc1cn(-c2cc(C(=O)Nc3ccc(C)c(NC(=O)C(=O)c4c[nH]c5ccccc45)c3)cc(C(F)(F)F)c2)cn1 | · | · | -0.48 | ·
SMILES | IL1B NFkB inh | IL1B cytotox | Cav32 inh | IL1B NFkB pot
Cc1ccc(CN(C(=O)C(F)(F)F)C(C(=O)NC2CCCCC2)c2ccco2)cc1 (stereo not drawn) | 4 | 28 | -5.4* | -4
CCN1CCN(S(=O)(=O)c2cc(OCC(=O)NC3CCCCC3)c(C)cc2Cl)CC1 | -29 | 1 | 1.3 | 29
Cc1ccc(-c2noc(CSc3nnc(Cc4ccccc4)n3-c3cccc(C)c3)n2)cc1 | 0 | 6 | -3.3 | 0
C=CCOc1c(CNc2nccs2)cccc1OCC | -11 | -30 | -1.4 | 11
CC(C)(C)[C@H]1C=C(C(=O)N2CCN(Cc3ccc4c(c3)OCO4)CC2)O[C@@H](OCc2ccc(CO)cc2)C1 | · | · | -2.6 | ·
COC(=O)C1=C(C(=O)OC)[C@@H]2N(Cc3ccccc3)c3ccccc3[C@@]23C[C@@H](C(=O)OC)N(C(=O)c2cc(C)oc2C)C3=N1 | · | · | -3* | ·
Clc1ccc(C2=CC(c3ccco3)n3ncnc3N2)cc1 (stereo not drawn) | -8 | 10 | -5.6* | 8
Cc1ccccc1N1C(=O)c2ccccc2N2C(=O)c3ccccc3C12 (stereo not drawn) | -11 | 11 | -4.3* | 11
COc1ccccc1C(=O)OCc1c(F)cccc1Cl | 6 | -16 | -1.9* | -6
O=C(CSc1nnc(-c2cccs2)o1)OC1CCCCC1 | · | · | -0.62 | ·
COc1ccc(NC(=O)CSc2ccc3c4c(cccc24)C(=O)c2ccccc2-3)cc1 | 2 | -27 | -4.4 | -2
O=C(CN1C(=O)c2cccc3cccc(c23)C1=O)N1CCN(Cc2ccc3c(c2)OCO3)CC1 | -2 | -24 | 0.14 | 2
Cn1c(CNc2nc3ccccc3n2CCN2CCCCC2)nc2ccccc21 | -12 | -23 | 0.93 | 12
CCc1ccc(OCc2ccc(C(=O)NCc3ccccn3)o2)cc1 | · | · | -3.9* | ·
Cc1ccccc1NC(=O)c1ccc(CN2CCC(Cc3ccccc3)CC2)cc1 | -4 | -67 | -7.1* | 4
COC(=O)CNc1nc(-c2cccnc2)nc2ccccc12 | · | · | 0.84 | ·
CCNC(=O)CN(Cc1ccccc1)S(=O)(=O)c1ccccc1 | 36* | 10 | 0.14 | -35
O=C(CN1C(=O)NC2(CCCCCC2)C1=O)c1ccc2c(c1)OCCO2 | -3 | -44 | 0.1 | 3
C=CCN1C(=O)C2C(C(=O)NC3CCCCC3)C3C=CC2(O3)C1C(=O)NC1CCCC1 (stereo not drawn) | 100* | 90* | -0.088 | -100
CC(=O)Oc1ccc(OC(C)=O)c(SCCCCCN2CCOCC2)c1 | 5 | 2 | 0.84 | -5
CCN(C(=O)c1cnc(N2CCN(c3ncccn3)CC2)c2ccccc12)c1cccc(Cl)c1 | 2 | -28 | -6.6* | -2
CCOC(=O)C1=C(C)OC(N)=C(C#N)C1c1c(C)nn(-c2ccccc2)c1Cl (stereo not drawn) | · | · | -9.2* | ·
CCNc1nc(SCc2ccccc2)nc(N2CCOCC2)n1 | 1 | -7 | -4.9* | -1
CCN(CCCNC(=O)CC(C(=O)N1CCc2ccccc21)n1ccnc1)c1ccccc1 (stereo not drawn) | 8 | 20 | -4.6* | -8
COc1ccc(NC(=O)C2CCN(Cc3cnn(-c4ccccc4)c3-n3cccc3)CC2)cc1OC | 6 | -18 | -1.5 | -6
SMILES | IL1B NFkB inh | IL1B cytotox | Cav32 inh | IL1B NFkB pot
COc1cccc(C(=O)Oc2cc(N)n(S(=O)(=O)c3ccc(C)cc3)n2)c1OC | 32* | -4 | · | -33
CN1OC(COC(=O)c2ccc(Cl)cc2Cl)CC1c1ccccc1 (stereo not drawn) | -21 | 20 | -2 | 21
CCc1ccc(S(=O)(=O)NCCc2csc(-c3ccccc3)n2)s1 | -6 | -18 | -4.5* | 6
CC1CCc2c(sc(NC(=O)C(=O)NCc3ccco3)c2C#N)C1 (stereo not drawn) | -42 | -64 | 0.6 | 42*
O=C(Nc1ccc2c(c1)oc1ccccc12)N1CCOCC1 | 17 | 71* | -0.025 | -17
O=C(CN1CCc2ccccc2C1)Nc1ccc(Br)cc1 | -18 | 7 | -4.1* | 18
